IDH1 R132H inh: blocks human mutant IDH1 R132H enzyme; 390,000 tested, 0.093% active; IDH1-R132H enzyme, NADPH consumption, diaphorase/resazurin fluorescence; O75874; Potency, µM (titrated, usually from 76.6 µM), for inactives: at the highest dose activity change, negative = inhibition, actives largely listed as inhibitors; also: % is scaled to controls: 0 for no effect and ±100 for the full control effect; nearly all actives have a fitted effect of over 65% in size
Target sequence (O75874 whole entry R132H, stated change not applied): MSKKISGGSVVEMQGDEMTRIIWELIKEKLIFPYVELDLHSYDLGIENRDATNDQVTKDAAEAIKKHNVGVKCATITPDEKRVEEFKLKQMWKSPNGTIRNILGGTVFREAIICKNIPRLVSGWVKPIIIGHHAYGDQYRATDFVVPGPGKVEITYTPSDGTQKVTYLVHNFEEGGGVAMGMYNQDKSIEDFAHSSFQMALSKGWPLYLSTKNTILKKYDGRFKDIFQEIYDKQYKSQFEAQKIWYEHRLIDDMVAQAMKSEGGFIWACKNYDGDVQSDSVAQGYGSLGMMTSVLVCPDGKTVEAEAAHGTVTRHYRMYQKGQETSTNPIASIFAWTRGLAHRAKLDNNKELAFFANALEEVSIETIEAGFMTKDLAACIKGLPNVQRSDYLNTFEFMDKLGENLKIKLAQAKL
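IDH1-R132H (0.5 ug/mL) preincubated 30 min with compound, then NADPH (0.016 mM) and alpha-KG (2 mM) added; 80 min at RT, pH 7.5. Remaining NADPH coupled via diaphorase/resazurin to fluorescence (540/590 nm); concentration-response curves normalized to no-enzyme control.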
ELG1 DNA repair: blocks ELG1-dependent DNA repair in HEK293T cells; HEK293T ELG1-luciferase reporter, luminescence, 16 h; DNA damage induced by 5-fluorouridine; 330,000 tested, 2.3% active; Potency, µM (highest dose often 46.1 µM), without a hit: top-dose activity change, negative = inhibition, most hits filed as inhibitors; also: % is scaled to controls: 0 for no effect and ±100 for the full control effect; nearly all actives have a fitted effect of over 55% in size
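Luminescence from the luciferase reporter, measured 30 min after ONE-Glo reagent at room temperature, was the read-out. Beforehand, 2,000 cells per well were exposed for 16 hr at 37 °C to 5-fluorouridine together with compound or vehicle.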
Nrf2 ARE act: activators of Nrf2 (ARE) signaling | Potency, µM (series often up to 46.1 µM), for the others: at the highest dose activation, actives largely listed as activators | AREc32 ARE-luciferase reporter (MCF7-derived line), luminescence, 24 h | AID 624171 | 410,000 tested, 0.31% active; also: % of control where 0% means no effect; nearly all actives have a fitted effect of over 65% in size
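AREc32 cells carrying an ARE-driven firefly luciferase reporter were seeded at 1000 cells/well in OPTI-MEM with 5% FBS, then exposed to compound for 24 hr at 37 deg C. Luminescence was read with Steady-Glo after 30 min at RT.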
A549 tox: kills or reduces viability of A549 cells in Nrf2 counter-screen; A549 ARE-Fluc cells, CellTiter-Fluor viability, 18-24 h; Potency, µM (doses to about 46 µM), without a hit: at the top dose activity change, negative = cytotoxicity, most hits filed as inhibitors; 390,000 tested, 0.16% active; also: % is scaled to controls: 0 for no effect and ±100 for the full control effect
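A549 ARE_Fluc cells in 5% FBS OPTI-MEM were exposed to compounds in concentration-response for 18-24 h at 37 deg C. Viability was read by CellTiter-Fluor fluorescence (Ex 405/Em 525) after 30 min, before the luciferase read.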
Nrf2 inh: inhibitors of Nrf2 signaling; 360,000 tested, 2.1% active; AID 504444; A549 ARE-Fluc reporter, luciferase luminescence, 18-24 h; Potency, µM (doses to about 46 µM), for inactives: top-dose activity change, negative = inhibition, actives largely listed as inhibitors; also: % is scaled to controls: 0 for no effect and ±100 for the full control effect; nearly all actives have a fitted effect of over 60% in size
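Quantitative HTS in A549 cells stably bearing an antioxidant response element-firefly luciferase construct. Inhibition of Nrf2-driven transcription was scored by luminescence after 18-24 h of compound exposure at 37 °C.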
* hit, by the source's call; u = inconclusive; x = no result given; [ ] = remark or other dose. A selection: hits, their analogues and other compounds. The true share with any hit is near 3.8%. Calls follow the shape of the dose curve; as a rule, active = well fitted curve in the direction sought with a large enough effect; inconclusive = small, poorly fitted or top-dose-only effect, or another doubt; inactive = no such curve, though single readings can be large; an effect the other way counts as inactive or inconclusive. Potency is read from the fitted curve at half-maximal effect.

SMILES | IDH1 R132H inh | ELG1 DNA repair | Nrf2 ARE act | A549 tox | Nrf2 inh
CCOc1ccc(NC(=O)CN(C)C(=O)c2ccncc2)cc1OCC | -7% | -1% | 0% | 1% | -5%
O=C(CNc1ccc(Br)cc1)Nc1ccc(S(=O)(=O)N2CCCC2)cc1 | 3% | -3% | 0% | -5% | -20%
Cc1ccc(Cn2nc(C)c(NC(=O)c3cc(-c4ccc(F)cc4)on3)c2C)cc1 | -11% | x | 0% | -15% | -30%
O=C(CNc1cccc(S(=O)(=O)N2CCCC2)c1)Nc1cccc(C(F)(F)F)c1 | -1% | 9.2µM* | 6% | -17% | u
O=C(Nc1cccc(S(=O)(=O)N2CCOCC2)c1)c1ccc(Cl)nc1 | -5% | u | 2% | 1% | 2%
Cc1ccc(NC(=O)CSCc2cc(=O)n3cc(C)sc3n2)cc1 | 4% | -3% | -1% | -4% | 1%
CCOc1ccc(/C=C/c2nc(C#N)c(N3CCN(CC)CC3)o2)cc1 | 13% | x | -1% | -2% | 2%
Cc1ccc(Cl)cc1N1CCN(Cc2nc3c(c(=O)[nH]c(=O)n3C)n2Cc2ccccc2F)CC1 | -10% | u | -4% | -7% | 18µM*
COc1cc(S(=O)(=O)NCCOC23CC4CC(CC(C4)C2)C3)c(OC)cc1Cl | 6% | 16µM* | 0% | -1% | 21µM*
Cc1ccc(S(=O)(=O)Cn2nnnc2C(C(C)C)N2CCN(c3nc4ccccc4s3)CC2)cc1 (stereo not drawn) | 11% | 18µM* | 0% | -8% | u
O=C(CSc1nc2c([nH]c3ccccc32)c(=O)n1-c1ccccc1)N1CCc2ccccc21 | -4% | x | 4% | -1% | x
C[C@H](CO)N1C[C@H](C)[C@@H](CN(C)Cc2ccc(-c3ccccc3)cc2)Oc2c(NC(=O)Nc3ccc4c(c3)OCO4)cccc2C1=O | -1% | 23µM* | 4% | 2% | u
CC(C)CC(=O)NCc1nc2cccnc2n1Cc1ccccc1 | 6% | x | -1% | 2% | x
Cn1nc(C(=O)NCc2ccc(F)cc2)c2c1-c1ccccc1S(=O)(=O)C2 | -10% | 7% | -4% | -10% | 10µM*
Cc1ccc2c(CC(=O)N(Cc3ccc(Cl)cc3)Cc3ccco3)coc2c1 | x | x | 9% | 2% | u
O=C(Nc1nccs1)c1ccc(S(=O)(=O)NCC2CCCCC2)cc1 | -2% | 2% | 0% | -17% | 13µM*
CC(=O)Nc1ccc(/C(C)=N/Nc2nc(N3CCOCC3)nc(N3CCOCC3)n2)cc1 | 1% | u | 7% | 1% | 9%
CCOC(=O)c1ccc(N2C(=O)c3n[nH]c(-c4cccs4)c3C2c2ccc(C(C)C)cc2)cc1 (stereo not drawn) | 8% | x | -1% | u | 23µM*
O=C(Nc1cccc(Oc2ccc(C(=O)O)c(C(=O)O)c2)c1)c1ccc(-c2ccccc2)cc1 | 0% | 1% | 0% | 4% | 16µM*
CC(C)NC(=O)C1CCN(C(=O)c2cc3sccc3n2Cc2ccc(F)cc2)CC1 | 2% | 18µM* | 0% | u | 15µM*
O=C(O)c1cccc(N/N=C/c2sc(N3CCOCC3)nc2-c2ccccc2)c1 | 2% | u | 5% | -7% | u
COc1ccc2oc(=O)c(-c3csc(Nc4cccc(O)c4)n3)cc2c1 | 5% | 26µM* | 4% | -3% | -19%
CC(=O)Nc1ccc(-c2ccnc3c2CC(C)(C(=O)NCc2ccc(N(C)C)cc2)O3)cc1 (stereo not drawn) | x | x | 2% | x | x
O=[N+]([O-])c1ccc(C[n+]2cccc3ccc4cccnc4c32)cc1 | 1% | 7.3µM* | 0% | -1% | u
CN(C)c1ccc(-c2cc(NC=O)c3ncc(-c4ccc(F)c(Cl)c4)n3c2)cc1 | x | x | 3%[9.22 µM] | x | x
SMILES | IDH1 R132H inh | ELG1 DNA repair | Nrf2 ARE act | A549 tox | Nrf2 inh
CCC(C)Cn1c(COc2ccc(OC)cc2)nc2ccccc21 (stereo not drawn) | 13% | x | 0% | -7% | -21%
Cc1ccc(N2CC(C(=O)Nc3cccc(S(=O)(=O)N4CCOCC4)c3)CC2=O)cc1 (stereo not drawn) | 5% | x | -1% | x | x
COc1ccc(S(=O)(=O)c2c(Nc3c(C)cccc3C)sc(C(=O)c3ccc(F)cc3)c2N)cc1 | 3% | x | 0% | -11% | x
CCOc1ccc(S(=O)(=O)c2cn(C)c3ccccc3c2=O)cc1 | -5% | x | 0% | 6% | -13%
Cc1ccc(NC(=O)CSC2=C(C#N)C(c3ccco3)CC(=O)N2)cc1 (stereo not drawn) | -1% | u | 3% | -6% | -22%
Cc1ccc2[nH]c(C)c(/C=C/c3cc[n+](C)cc3)c2c1 | -8% | 2.6µM* | 7% | -21% | u
Cc1cc2oc(C(=O)Nc3sc4c(c3C(=O)NCC3CCCO3)CCC4)cc(=O)c2cc1C (stereo not drawn) | 38% | x | 0% | -11% | 5%
COc1ccc(Cn2c(O)c(/C=N/NC(=O)c3cccnc3)c3ccccc3c2=O)cc1 | -1% | 18µM* | -1% | -4% | 5%
Cc1nn(C)c(C)c1S(=O)(=O)N1CCC(C(=O)NC2CCCc3ccccc32)CC1 (stereo not drawn) | 5% | -11% | -1% | 0% | -5%
CCN(C(=O)COC(=O)c1ccc2ccccc2c1)c1c(N)n(Cc2ccccc2)c(=O)[nH]c1=O | 1% | -28% | -2% | u | 23µM*
COC(=O)c1ccc(COc2ccccc2/C=C(\C#N)C(=O)Nc2c(C)cccc2C)cc1 | 5% | 26µM* | 20% | -21% | u
O=C(CSC1=Nc2ccccc2C2=NC(Cc3ccccc3)C(=O)N12)Nc1ccccc1F (stereo not drawn) | 23% | x | 5% | 2% | x
Cc1nnc2c(Nc3cccc(O)c3)nc3ccccc3n12 | -12% | x | 3.2µM* | 2% | 3%
O=C(Nc1ccc(Br)cc1)C1CCCN1S(=O)(=O)c1ccc(F)cc1 (stereo not drawn) | x | x | -1% | -6% | u
c1ccc(-n2ncc3c2ncn2nc(-c4ccco4)nc32)cc1 | 0% | u | 10µM* | -7% | u
Cc1csc(=O)n1CCC(=O)OCC(=O)NNC(=O)c1ccccc1 | 2% | 14% | 1% | -2% | 2%
COc1ccc(CNC(=O)c2nn(C)c3c2CS(=O)(=O)c2ccccc2-3)cc1 | 2% | -4% | 0% | -10% | 4%
COc1ccc(S(=O)(=O)N/N=C\c2ccc3c(c2)OCO3)c(OC)c1 | 11% | u | 0% | -7% | 10µM*
COc1cccc(CNC(=S)Nc2cc(C)ccc2C)c1 | 1% | -23% | -1% | 4% | u
O=C(CSc1ccc(Cl)cc1)Nc1ccc(N2CCN(C(=O)c3ccc(Cl)cc3)CC2)cc1 | 12% | -24% | 1% | -2% | x
CC(=O)Nc1ccc(S(=O)(=O)N2CCC(C(=O)c3ccc(Cl)cc3)CC2)cc1 | 0% | 18µM* | 5% | -17% | u
O=C(NCC(=O)N1CCN(C/C=C/c2ccccc2)CC1)c1ccc(Br)cc1 | -7% | 21µM* | 7% | -8% | u

Assay outcomes from PubChem.
